Experimental data taken from PubChem BioAssay (NCI).
The panel holds about 83,000 compounds, 20% with a hit somewhere; the sample as a whole holds those more often.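 Cells were grown in 96-well plates and exposed to the test compound at a single concentration for 48 hours; results are reported as percent growth, with values below 10 considered active.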 The source made the active and inactive calls.

Test system: SW-620 colon
Assay: NCI-60 one-dose screen, 48 h (100 = growth as untreated, 0 = no growth, -100 = all killed)
Conditions: 10 µM unless noted
Method: Growth inhibition of the SW-620 human tumor cell line is measured as a screen for anti-cancer activity. Cells are grown in 96 well plates and exposed to the test compound for 48 hours. Compounds are tested at a single concentration, which is 10^-5 M for most compounds. The reported endpoint is percent growth (GI% or GIPRCNT), where numbers from 0 - 100% represent growth inhibition, and numbers from -100% - 0 represent cell death. For example, a value of 40 represents 60% growth inhibition. A value of 0 means no net growth occurred over the course of the experiment. A value of -40 indicates 40% of cells at the beginning of the experiment died by the end of the experiment. A value of -100 means all cells are dead at the end of the experiment.
NCI-60 Human Tumor Cell Lines Screen was performed using the standard one-dose NCI protocol, which is described in more detail at https://dtp.cancer.gov/discovery_development/nci-60/default.htm.
Compounds with GIPRCNT values below 10 were considered active. Activity score was based on GIPRCNT using the following formula: […]
Score is 0 for GIPRCNT values of 100 or above, 50 for GIPRCNT values of 0, and 100 for GIPRCNT values of -100.

Row | SMILES | growth
1 | COc1cc2nc(Cl)nc(Nc3cccc(C(=O)/C=C/c4ccccc4)c3)c2cc1OC | -11.9% (active)
2 | CC(C)=CCC[C@](C)(O)[C@H]1CC[C@]2(C)[C@@H]1CC[C@@H]1[C@@]3(C)C/C(=C/c4ccc(Br)cc4)C(=O)C(C)(C)[C@@H]3CC[C@]12C | 82.2% (inactive)
3 | Cn1cc(-c2nc(-c3cn(C)c4ncccc34)cs2)c2ccccc21 | 27% (inactive)
4 | O=S(=O)(NCCNc1cc(-c2cn(-c3ccccc3)nc2-c2cccc(O)c2)ccn1)c1ccc(C(F)(F)F)cc1 | 64.8% (inactive)
5 | C=C(C)[C@@H]1CC[C@]2(/C=N/Nc3ccncc3)CC[C@]3(C)[C@H](CC[C@@H]4[C@@]5(C)CCCNC(C)(C)[C@@H]5CC[C@]43C)[C@@H]12 | 41.4% (inactive)
6 | O=C(N/N=C\c1ccccc1O)C1CC1 | 108% (inactive)
7 | COc1ccc2c(c1)C/C(=C\c1cc(-c3cc(OC)c(OC)c(OC)c3)n[nH]1)C2=O | 91.1% (inactive)
8 | COc1ccc(/C=C(\C#N)c2cc3ccccc3n2C(C)=O)cc1 | 59.5% (inactive)
9 | Cn1cc(-c2csc(-c3cn(CCN)c4ccc(Br)cc34)n2)c2cccnc21 | 21.1% (inactive)
10 | C(=C\c1c[nH]c2ccccc12)/c1ccc2ccccc2n1 | 107% (inactive)
11 | O=C1Nc2ccccc2/C1=C/c1cn(CCCn2c3ccccc3c(=O)c3ccccc32)c2ccccc12 | 98.4% (inactive)
12 | O=C(CCCCCn1c2ccccc2c2c3c(c4c5ccccc5[nH]c4c21)C(=O)N(O)C3=O)N1CCOCC1 | 56.4% (inactive)
13 | COc1cc(/C=N/Nc2ncnc3c2c(C)nn3-c2ccc(F)cc2)ccc1O | 131% (inactive)
14 | COc1ccc(NC(=O)c2ccc3c(c2)nc(-c2cc4ccccc4[nH]c2=O)n3-c2cc(C(C)(C)C)[nH]n2)cc1 | 102% (inactive)
15 | COc1cc(-c2cc(-c3nc4cc(Cl)c(Cl)cc4[nH]3)[nH]n2)cc(OC)c1OC | 82.7% (inactive)
16 | C[C@]12CC[C@@H]3c4ccc(O)cc4CC[C@H]3[C@@H]1C[C@H](O)[C@@H]2O | 90.1% (inactive)
17 | O=C1C(=O)N(CCCCn2cc(-c3ccccc3)nn2)c2ccccc21 | 104% (inactive)
18 | Clc1cc(Cl)cc(Nc2ccc3c(OCCCN4CCOCC4)cccc3n2)c1 | -41.9% (active)
19 | COc1cccc(-c2nn(-c3ccccc3)cc2-c2ccnc(NCCNS(=O)(=O)c3ccccc3)c2)c1 | 43.9% (inactive)
20 | CN1CCN(CCOc2ccc(-c3cnc4c(-c5cccc(F)c5)cnn4c3)cc2)CC1 | -28.7% (active)

Row | SMILES | growth
21 | O=C(N/N=C\c1c(O)ccc2ccccc12)C1CC1 | 51.7% (inactive)
22 | Cc1cc(N2CCCCC2)nc(N(CCNc2ccnc3cc(Cl)ccc23)Cc2ccco2)n1 | 21.9% (inactive)
23 | C[Si](C)(C)Cc1ccccc1 | 107% (inactive)
24 | OCC(CO)(CCl)CCl | 101% (inactive)
25 | CCC(=O)c1c(C)[nH]c(C)c1C | 52.3% (inactive)
26 | Cn1c(=O)c2c(nc(N3CCCC3)n2C)n(C)c1=O | 106% (inactive)
27 | COc1cc(/C=C/c2cc(/C=C/c3ccc(O)c(OC)c3)n(-c3ccc(Cl)cc3)c(=O)n2)ccc1O | 85.6% (inactive)
28 | COc1cccc(-c2nn(-c3ccccc3)cc2-c2ccnc(NCCCO)c2)c1 | 21.3% (inactive)
29 | O=C1/C(=C\C(Cl)=C/c2ccc([N+](=O)[O-])cc2)SC(=S)N1CCc1ccc(O)cc1 | -30.1% (active)
30 | CC[C@H](CC[C@@H](C)[C@H]1CC[C@H]2[C@@H]3/C(=C/c4cccnc4)C(=O)C4=CC(=O)CC[C@]4(C)[C@H]3CC[C@]12C)C(C)C | 93.7% (inactive)
31 | C/C(=N/NC(N)=S)C(=O)O | 77.6% (inactive)
32 | Cn1cc(-c2nc(-c3c[nH]c4ncccc34)cs2)c2cc(Br)ccc21 | 95.8% (inactive)
33 | CN(C)c1ccc(N=C2C=CC(=O)C=C2)cc1 | 96.3% (inactive)
34 | NCCNc1nc(-c2ccccc2)nc2nc(-c3ccccc3)oc12 | 51% (inactive)
35 | COc1cc(-c2cc3ncccc3c3[nH]c(=O)c4cccnc4c23)cc(OC)c1OC | 32.9% (inactive)
36 | C[C@H]1[C@H]2C3=CC[C@@H]4[C@@]5(C)C/C(=C/c6ccco6)C(=O)C(C)(C)[C@@H]5CC[C@@]4(C)[C@]3(C)CC[C@@]2(C(=O)N2CCOCC2)CC[C@@H]1C | 25.3% (inactive)
37 | Cc1nn(-c2ccc(Br)cc2)c2nc3[nH]c(=O)[nH]c(=O)c3nc12 | 103% (inactive)
38 | COc1ccc2c(c1)C/C(=C\c1cc(-c3ccc4c(c3)OCO4)n[nH]1)C2=O | 96.6% (inactive)
39 | Cn1cc(-c2csc(-c3c[nH]c4ccccc34)n2)c2cccnc21 | 29.6% (inactive)
40 | O=C1CN(c2ccccc2)C(=O)C1C(=O)Nc1ccc(Cl)c(Cl)c1 (stereo not given) | 20.1% [100 µM] (inactive)
